Measurements: PubChem BioAssay (Tox21)
Inconclusive results are not listed. Values without a mark were called inactive. Calls follow the shape of the dose curve; as a rule, active = well fitted cell-killing curve with a large enough effect in the repeat runs; inconclusive = weak or mixed curves; inactive = flat fitted curve, though single readings scatter.

Test: qHTS RealTime-Glo MT Cell Viability Assay in HepG2 cells - 16 hour (AID 1224885); also: nearly all actives have a fitted effect of over 50% in size
Details: RealTime-Glo luminescence; series mostly up to 76.8 µM; activity change, negative = cytotoxic: at the top concentration
From the text: U.S. Tox21 Program National Center for Advancing Translational Sciences [NCATS] NIH Chemical Genomics Center [NCGC] U.S. Environmental Protection Agency [EPA] National Institutes of Environmental Health Sciences [NIEHS] National Toxicology Program [NTP] U.S. Food and Drug Administration [FDA] Tox21 Assay Overview: Measure of cell viability is critical in the cell-base assay. Analysis of cell viability is necessary for the characterization of cell responses to cytotoxic drugs and environmental stress. A RealTime-Glo MT Cell Viability Assay to monitor cell viability in real time of continues cell culture during 40 hours of compound treatment was used to screen Tox21 10K library compounds in HepG2 cells. The RealTime-Glo MT Cell Viability Assay is a nonlytic, homogeneous, bioluminescent method to measure cell viability in real time using a simple, plate-based method. The assay involves adding NanoLuc luciferase and a cell-permeant prosubstrate to cells in culture. Viable cells reduce the proprietary prosubstrate to generate a substrate for NanoLuc luciferase. This substrate diffuses from cells into the surrounding culture medium, where it is rapidly used by the NanoLuc Enzyme to produce a luminescent signal. The signal correlates with the number of viable cells, making the assay well suited for cytotoxicity studies.
Tox21 Assay Protocol Summary: The mixture of HepG2 cell suspension and reagents were dispensed at 600cells/6 ul/well in 1536-well tissue culture treated black solid bottom plates using a Multidrop dispenser. After the assay plates were incubated at a 37 C/5% CO2 incubator for 5 hours, 23 nL of compounds dissolved in DMSO, positive and negative controls was transferred to the assay plate by a pintool work station. The plates were incubated at 37 C for 40 hours. The luminescence intensity were measured at 0h, 8h, 16h, 24h, 32h and 40h time points using ViewLux plate reader during compound treatment.
% is scaled to controls: 0 for no effect and ±100 for the full control effect.

Row | Compound | activity change, negative = cytotoxic
1 | CCCCCCCC(=O)Oc1c(Br)cc(C#N)cc1Br | -14.2%
2 | O=C(C(=O)c1ccco1)c1ccco1 | 5.23%
3 | Cc1ccccc1S(N)(=O)=O | 0.234%
4 | CC1CCc2nccnc21 (stereo not given) | 4.58%
5 | Cc1cn([C@H]2C[C@H](F)[C@@H](CO)O2)c(=O)[nH]c1=O | 0.96% [at 35.3 µM]
6 | COc1ccc(N)c([N+](=O)[O-])c1 | -11.8%
7 | C1=CCC2CC=CC2C1 (stereo not given) | 1.59%
8 | CCOC(=O)c1ccc(NC(=O)CN2CCCCC2)cc1 | 0.349% [at 35.3 µM]
9 | C1CCCCC1 | 1.38%
10 | CC(C)CC(O)CC(C)C | 0.54%
11 | CCO[Si](C)(CCCOCC1CO1)OCC (stereo not given) | 1.27%
12 | CC1=CC[C@@]23C[C@@H]1C(C)(C)[C@@H]2CC[C@H]3C | 1.53%
13 | Cc1cccc(C)c1NC(=O)c1cc(S(N)(=O)=O)c(Cl)cc1O | -0.762% [at 35.3 µM]
14 | C=C(C)c1ccccc1 | 0.37%
15 | CCN(CC)C(=O)N1CCN(C)CC1 | 0.396% [at 35.3 µM]
16 | O=C(O)c1cccc(C[C@@H]2COc3ccc(OCc4nc5cc(F)ccc5s4)cc3[C@@H]2O)c1 | 0.924%
17 | COC(OC)OC | 1.03%
18 | CCCCCCOC(=O)CCCCC | 0.156%
19 | C=Cc1ccc(OC(C)=O)cc1 | 3.73%
20 | O=C(NC(Cc1cc(=O)[nH]c2ccccc12)C(=O)O)c1ccc(Cl)cc1 (stereo not given) | 0.858% [at 35.3 µM]

Row | Compound | activity change, negative = cytotoxic
21 | Cc1ccc2c(c1[N+](=O)[O-])C(=O)c1ccccc1C2=O | -15.7% [at 35.3 µM]
22 | O=C(O)/C=C/c1ccc(O)c(O)c1 | -1.38%
23 | COc1cc(C(C)=O)ccc1OCCCN1CCC(c2noc3cc(F)ccc23)CC1 | -20.5% [at 35.3 µM]
24 | O=C(c1ccccc1)c1ccc(O)cc1 | -9.71%
25 | CCC(CO)(CO)[N+](=O)[O-] | 0.374%
26 | O=C(O)CN1C(=O)c2cccc3cccc(c23)C1=O | 1.97% [at 35.3 µM]
27 | CC1=CC[C@@H]2C[C@H]1C2(C)C | 1.14% [at 15.8 µM]
28 | CCC1CCC(CCC(=O)O)C1 (stereo not given) | 0.361%
29 | N[C@@H](Cc1cc(I)c(O)c(I)c1)C(=O)O | -2.04% [at 35.3 µM]
30 | O=C(/C=C/c1ccc([N+](=O)[O-])cc1)c1ccccc1 | -25.6%
31 | O=c1[nH][nH]c(=O)c2cc([N+](=O)[O-])ccc12 | 0.187%
32 | COc1ccc(C2C(=O)c3ccccc3C2=O)cc1 | 1.95% [at 35.3 µM]
33 | CCC(=O)OCc1ccc(OC)cc1 | 0.0794%
34 | COC(=O)Nc1nc2ccc(C(=O)C3CC3)cc2[nH]1 | -15.1% [at 35.3 µM]
35 | Nc1ccc(N=Nc2ccc(N)cc2)cc1 | 0.332% [at 35.3 µM]
36 | COC(C)(C)OC | 0.776%
37 | O=C1[C@@H]2[C@H]3CC[C@H](C3)[C@@H]2C(=O)N1CCCCN1CCN(c2ncccn2)CC1 | 1.65% [at 35.3 µM]
38 | C[C@@H]1[C@H](O)[C@@H](C)/C=C/C=C\C=C\C=C\C=C\C=C\C=C\[C@H](O[C@@H]2O[C@H](C)[C@@H](O)[C@H](N)[C@@H]2O)C[C@@H]2O[C@](O)(C[C@@H](O)C[C@@H](O)[C@H](O)CC[C@@H](O)C[C@@H](O)CC(=O)O[C@H]1C)C[C@H](O)[C@H]2C(=O)O (stereo in doubt) | -4.32%
39 | C[C@@H]1C[C@H]2[C@@H]3CCC4=CC(=O)C=C[C@]4(C)[C@@]3(F)[C@@H](O)C[C@]2(C)[C@@]1(O)C(=O)COP(=O)(O)O | -1.71%
40 | CS(=O)(=O)c1ccc([C@@H](C[C@H]2CCC(=O)C2)C(=O)Nc2cnccn2)cc1Cl | 2.69%
